Results filed as inconclusive are left out. Values without a mark were called inactive. The source made the active and inactive calls. Calls come from the whole dose curve; as a rule, active = well fitted inhibition curve with a large enough effect; inconclusive = small, poorly fitted or top-dose-only effect; inactive = flat fitted curve, though single readings scatter.
Target: Tyrosyl-DNA phosphodiesterase 1 (Homo sapiens) (UniProt Q9NUW8)
Assay: Confirmation Assay for Inhibitors of Tyrosyl-DNA Phosphodiesterase (TDP1) (AID 489007); note: nearly all actives have a fitted effect of over 40% in size
Details: recombinant human TDP1 enzymatic activity, dose-response
Summary of the method: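 Compounds are preincubated 15 min at room temperature with 1 nM recombinant human Tdp1. The reaction starts on adding 15 nM FITC-phosphotyrosine DNA substrate, runs 5 min, and is detected by AlphaScreen beads after 10 min.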
Potency is the fitted concentration of half-maximal effect.

Tyrosyl-DNA phosphodiesterase 1 (Homo sapiens), sequence (Q9NUW8 whole entry, looked up): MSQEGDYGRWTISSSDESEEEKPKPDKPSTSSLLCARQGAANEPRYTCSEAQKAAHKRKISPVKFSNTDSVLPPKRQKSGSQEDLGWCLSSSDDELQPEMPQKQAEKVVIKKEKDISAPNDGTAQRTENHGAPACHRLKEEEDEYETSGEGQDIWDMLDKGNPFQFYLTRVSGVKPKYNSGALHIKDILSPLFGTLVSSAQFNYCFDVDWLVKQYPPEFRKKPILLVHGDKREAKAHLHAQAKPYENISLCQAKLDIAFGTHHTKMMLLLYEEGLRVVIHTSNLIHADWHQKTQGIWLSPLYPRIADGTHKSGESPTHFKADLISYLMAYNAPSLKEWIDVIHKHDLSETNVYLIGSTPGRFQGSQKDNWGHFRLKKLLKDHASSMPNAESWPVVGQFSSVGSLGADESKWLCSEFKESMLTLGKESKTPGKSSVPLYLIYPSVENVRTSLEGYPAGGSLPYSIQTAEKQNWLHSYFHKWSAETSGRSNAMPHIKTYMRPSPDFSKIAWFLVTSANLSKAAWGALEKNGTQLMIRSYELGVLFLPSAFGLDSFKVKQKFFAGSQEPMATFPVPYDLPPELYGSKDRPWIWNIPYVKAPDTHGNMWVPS

Row | Compound | Potency
1 | CCOC(=O)c1sc2nc3c(SCCC(=O)O)cc(C(=O)c4cc(OC)ccc4O)cn3c(=O)c2c1C | 2.82 µM (active)
2 | O=C(O)C1C2C=CC3(O2)C1C(=O)N1c2ccccc2C2OCCC2C13 (configuration not stated) | 35.5 µM (active)
3 | Cn1c(-n2cccc2)c(-c2c(-c3ccccc3)[nH]c3c2c(=O)[nH]c(=O)n3C)c(=O)[nH]c1=O | 100 µM (active)
4 | O=C(O)C1C2C=CC(C2)C1C(=O)NCc1cccs1 (configuration not stated) | 31.6 µM (active)
5 | COc1ccc(S(=O)(=O)NCc2cccs2)cc1 | 112 µM (active)
6 | O=C1CC(=O)N(Cc2ccco2)C(=S)N1 | 15.8 µM (active)
7 | O=C(O)c1ccc(-c2ccc(/C=C3\NC(=O)N(Cc4ccc(Cl)cc4)C3=O)o2)cc1Cl | 3.55 µM (active)
8 | CC(=O)c1ccc(S(=O)(=O)N2Cc3ccccc3CC2C(=O)O)cc1 (configuration not stated) | 15.8 µM (active)
9 | CN(C)/C=C/C=C1C(=O)CCCC1=O | 89.1 µM (active)
10 | Cc1ccccc1Nc1cccc2nonc12 | 100 µM (active)
11 | O=C(O)c1cc(-c2ccc(/C=N/N3C(=O)C4C5C=CC(C6CC56)C4C3=O)o2)ccc1Cl (configuration not stated) | 31.6 µM (active)
12 | C=CCc1cccc2cc(C(=O)Nc3ccc(S(=O)(=O)Nc4nnc(CC)s4)cc3)c(=O)oc12 | 15.8 µM (active)
13 | CC(=O)c1ccc(NC(=O)c2ccc3nc(-c4ccco4)c(-c4ccco4)nc3c2)cc1 | 7.08 µM (active)
14 | Cc1ccc(NC(=O)CN2C(=O)S/C(=C\c3cccn3-c3cccc(C(=O)O)c3)C2=O)c(C)c1 | 15.8 µM (active)
15 | CC(C)CN(C(=O)COC(=O)c1cc2c(s1)CCC2)C1CCS(=O)(=O)C1 (configuration not stated) | 44.7 µM (active)
16 | Cc1ccc2nc(-c3ccncc3)cc(C(=O)Nc3ccc(OC(F)F)cc3)c2c1 | 70.8 µM (active)
17 | O=C(COC(=O)c1cc2c(s1)CCC2)Nc1ccc(F)cc1 | 12.6 µM (active)
18 | NC(=O)COC(=O)c1ccc(S(=O)(=O)NCc2ccco2)cc1 | 126 µM (active)
19 | O=C(O)c1cccc(-n2cccc2/C=C2\SC(=O)N(Cc3ccccc3F)C2=O)c1 | 11.2 µM (active)
20 | Cc1ccc(CNC(=O)c2ccc(-n3cccc3)cc2)cc1 | 12.6 µM (active)
21 | Cc1nc(S/C(=C\c2ccc(-c3ccc(C(=O)O)c(Cl)c3)o2)C(=O)O)n[nH]1 | 3.55 µM (active)

Row | Compound | Potency
22 | CC1=N/C(=C/c2ccco2)C(=O)O1 | 3.55 µM (active)
23 | Cc1ccc(Oc2cc(-n3nc(C)cc3C)ncn2)cc1 | 112 µM (active)
24 | Cc1ccc(S(=O)(=O)N2CC=C(C(=O)NCc3ccc(F)cc3)CC2)cc1 | 28.2 µM (active)
25 | CCOC(=O)N1CCC(N2Cc3cccc(C(=O)NCc4ccc5c(c4)OCO5)c3C2=O)CC1 | 15.8 µM (active)
26 | O=c1cc(CCl)nc2sc3ccccc3n12 | 14.1 µM (active)
27 | CCCn1c(SCC(=O)NC(=O)NCc2ccco2)n[nH]c1=O | 25.1 µM (active)
28 | C=C1c2cccc(OC)c2O[C@H](C(=O)OCC)[C@@H]1CCCCCC | 0.0251 µM (active)
29 | O=C(NC1CC1)c1cc(-c2ccco2)nc2ccccc12 | 3.55 µM (active)
30 | N#C/C(=C\c1ccc(OCc2ccc(F)cc2)cc1)C(=O)Nc1cccc(C(=O)O)c1 | 14.1 µM (active)
31 | CC(=O)Nc1ccc2nc3c(=O)[nH]c(=O)[nH]c3nc2c1 | 4.47 µM (active)
32 | CC(=O)Nc1ccc2c(COC(=O)CC3Sc4ccccc4NC3=O)cc(=O)oc2c1 (configuration not stated) | 15.8 µM (active)
33 | O=C(O)c1ccc(-c2ccc(/C=C3\NC(=O)N(Cc4ccc(Cl)cc4)C3=O)o2)cc1 | 14.1 µM (active)
34 | Cc1ccc(C)n1-c1ccc(C(=O)O)cc1 | 0.794 µM (active)
35 | Cc1ccc(NC(=O)c2noc3c2CCC3)cc1C | 12.6 µM (active)
36 | Nc1ccc(Nc2ccccc2)c(S(=O)(=O)O)c1 | 7.94 µM (active)
37 | O=C(/C=C/c1c(Cl)nc2ccccn12)N1CCN(c2ccc(F)cc2)CC1 | 35.5 µM (active)
38 | Cc1ccc(CSc2nnc(SCC(=O)N/N=C/c3c[nH]c4ccccc34)s2)cc1 | 5.62 µM (active)
39 | Cc1c(C(=O)O)sc2nc3n(c(=O)c12)CCC3 | 6.31 µM (active)
40 | CC(=O)NC1=NC(=O)/C(=C/c2cc(C)n(-c3cccc(C(=O)O)c3)c2C)S1 | 2 µM (active)
41 | OC[C@@H]1[C@@H](c2ccccc2)C(c2cccc(Cl)c2)=NN1c1ccccc1 | 10 µM (active)
42 | CC(=O)OCC1=C(C(=O)O)N2C(=O)C(NC(=O)CSc3ccncc3)[C@@H]2SC1 (some centres not stated) | 14.1 µM (active)
